From PubChem BioAssay
Compounds with a hit are over-represented: about 2.5% of the library has one in this group of screens.
TSG101-PTAP inh = blocks PTAP binding to human TSG101, validation | Q99816 | Fluorescence polarization, FITC-PTAP peptide/Tsg101, 20 min | Potency, µM (titrated, usually from 115 µM), actives largely listed as inhibitors | 44,000 tested, under 10 active; further: potency means the concentration at half of the fitted maximal effect; 0% is about no effect
Target sequence (Q99816 whole entry, looked up): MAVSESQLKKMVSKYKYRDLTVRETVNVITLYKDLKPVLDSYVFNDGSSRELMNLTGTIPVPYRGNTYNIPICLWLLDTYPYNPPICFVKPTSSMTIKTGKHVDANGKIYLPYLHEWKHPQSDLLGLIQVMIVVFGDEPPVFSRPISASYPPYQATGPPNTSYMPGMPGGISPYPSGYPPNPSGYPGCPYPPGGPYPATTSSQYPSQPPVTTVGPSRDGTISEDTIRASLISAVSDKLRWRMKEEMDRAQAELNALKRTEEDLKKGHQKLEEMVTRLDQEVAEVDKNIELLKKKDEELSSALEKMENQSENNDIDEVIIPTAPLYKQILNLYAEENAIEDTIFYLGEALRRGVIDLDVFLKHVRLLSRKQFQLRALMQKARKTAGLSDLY
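FITC-labeled PTAP peptide (50 nM final) binding to Tsg101 binding domain (10 uM final) read by fluorescence polarization after 20 min at r.t. in HEPES pH 7.5 buffer. Actives by CRC class, <25 µM.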
B2AR arrestin ag = beta-arrestin recruitment by human beta2-adrenergic receptor ligands; P07550; HTLA Tango cells, beta-arrestin recruitment, luciferase luminescence, 18 h; Potency, µM (top dose mostly 46.1 µM), actives largely listed as activators; 44,000 tested, under 10 active;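 further: potency means the concentration at half of the fitted maximal effect; 0% = DMSO and full agonism = EC100 isoproterenol or metaproterenol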
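Luminescence read-out: arrestin recruitment to recombinant beta2-AR releases tTA, inducing luciferase. Cells exposed 18 hr at 37 degrees C to up to 46 microM compound; %Activity from corrected signal, concentration-response curves classified by r2, magnitude and efficacy.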
GALK inhibitor = inhibitors of human galactokinase (GALK). 44,000 tested, under 10 active. AID 1347072. Potency, µM (titrated, usually from 57.5 µM), inactives show at the top dose activity, negative = inhibition, usual class: inhibitors. recombinant GALK, Kinase-Glo ATP luminescence, 1 h;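 further: plate controls were full GALK reaction for no effect and reaction lacking GALK for full effect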
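Human GALK (5 nM) was incubated with 35 uM ATP and 100 uM galactose in 20 mM HEPES pH 8.0 with MgCl2, NaCl, DTT and BSA for 1 h at room temperature. Remaining ATP was measured by Kinase-Glo Plus luminescence.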
DRV1 agonist = agonists of human resolvin D1 receptor DRV1 (GPR32). CHO-K1 GPR32 beta-arrestin PathHunter luminescence, 90 min; zero percent set by DMSO-only wells. activation, % at 76.9 µM. 2.5% of 48,000 active. AID 1346428;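 active means activation of at least 60% and not above a set upper limit, about 1 call in 100 departs from these limits; inconclusive means activation of 40% to 60%, or above that upper limit; inactive means activation under 40%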; further: 0% is about no effect
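PathHunter enzyme-fragment complementation, CHO-K1 GPR32 stable line; 2,500 cells/well, overnight attach; cpd 90 min 37 °C 5% CO2; detection reagent 1 h RT; chemiluminescence. DMSO = EC0.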
Numbers without * were called inactive. Unless noted, the call rests on the fitted dose curve; in most records, active means well fitted curve in the direction sought with a large enough effect; inconclusive means small, poorly fitted or top-dose-only effect, or another doubt; inactive means no such curve, though single readings can be large; an effect the other way counts as inactive or inconclusive.

How did COc1cccc(CNS(=O)(=O)c2ccc3c(c2)C(C(C)C)C(=O)N3)c1 (stereo not given) do in these assays?
TSG101-PTAP inh: inactive; B2AR arrestin ag: inactive; GALK inhibitor: 1%; DRV1 agonist: 76*

How did Cc1cc(C)cc(-n2ccnc(NCc3ccc(F)cc3)c2=O)c1 do in these assays?
TSG101-PTAP inh: inactive; B2AR arrestin ag: inactive; GALK inhibitor: 1%; DRV1 agonist: -6

How did CC(CC1c2ccccc2CCc2ccccc21)CN(C)C (stereo not given) do in these assays?
DRV1 agonist: -13

What do the screens show for `O=C1OC2(c3ccc(O)cc3Oc3cc(O)ccc32)c2ccccc21`?
DRV1 agonist: 111*

Results for Nc1c(I)cc(I)c(C(=O)N(CCC(=O)O)c2ccccc2)c1I ?
DRV1 agonist: -21

Results for CCc1ccc(C2=C(C)C(N3CCC(C(=O)Nc4ccc(F)cc4)CC3)=NS2(=O)=O)cc1 ?
TSG101-PTAP inh: inactive; B2AR arrestin ag: inactive; GALK inhibitor: 2%; DRV1 agonist: 74*

What do the screens show for `Cc1cc(CCCOc2c(C)cc(-c3noc(C(F)(F)F)n3)cc2C)on1`?
DRV1 agonist: 21

Results for COc1cccc(NC(=O)C2CCN(c3nn4cc(-c5ccc(F)cc5)nc4s3)CC2)c1 ?
TSG101-PTAP inh: inactive; B2AR arrestin ag: inactive; GALK inhibitor: 1%; DRV1 agonist: -1

Results for COc1ccc(Nc2nc3ccccc3nc2NS(=O)(=O)c2ccc(Cl)cc2)cc1OC ?
TSG101-PTAP inh: inactive; B2AR arrestin ag: inactive; GALK inhibitor: 0%; DRV1 agonist: 118*

Results for COc1cc2nc(Cl)nc(N)c2cc1OC ?
DRV1 agonist: 0

Results for Cc1ccc(CSc2nc3ccc(NC(=O)COc4ccccc4)cc3s2)cc1 ?
TSG101-PTAP inh: inactive; B2AR arrestin ag: inactive; GALK inhibitor: 0%; DRV1 agonist: 74*

How did Cn1nnnc1SCCNCc1cc(Br)ccc1OCc1ccccc1Cl do in these assays?
TSG101-PTAP inh: inactive; B2AR arrestin ag: inactive; GALK inhibitor: 8%; DRV1 agonist: 75*

Results for CC(=O)OC[C@H]1O[C@@H](OC(C)=O)[C@H](OC(C)=O)[C@@H]1OC(C)=O ?
DRV1 agonist: 41

What do the screens show for `COc1cc(Cl)c(NS(=O)(=O)c2ccc(-c3coc(C)n3)cc2)c(OC)c1`?
TSG101-PTAP inh: inactive; B2AR arrestin ag: inactive; GALK inhibitor: 2%; DRV1 agonist: 83*

What do the screens show for `COc1ccc(CC(=O)NCCc2sc(-c3ccc(Cl)cc3)nc2C)cc1OC`?
TSG101-PTAP inh: inactive; B2AR arrestin ag: inactive; GALK inhibitor: -2%; DRV1 agonist: 92*

What do the screens show for `COc1cccc(N(C)C(=S)Oc2ccc3c(c2)CCCC3)n1`?
DRV1 agonist: 15

What do the screens show for `CC(C)CCNC(=O)C1CCC(Cn2c(=O)c3sccc3n(CC(=O)NC(C)C)c2=O)CC1` (stereo not given)?
TSG101-PTAP inh: inactive; B2AR arrestin ag: inactive; GALK inhibitor: -1%; DRV1 agonist: -8

What do the screens show for `CCOC(=O)c1cccc(Nc2nc(C(=O)OCC)nc3ccccc23)c1`?
TSG101-PTAP inh: inactive; B2AR arrestin ag: inactive; GALK inhibitor: -1%; DRV1 agonist: -9

What do the screens show for `CCOc1ccc(C(=O)Nc2ccc3nc(SCc4ccccc4)sc3c2)cc1`?
TSG101-PTAP inh: inactive; B2AR arrestin ag: inactive; GALK inhibitor: 6%; DRV1 agonist: 63*

What do the screens show for `CCc1ccc(CNCc2c(C(=O)O)n(Cc3cccc(F)c3)c3cc(OC)ccc23)cc1`?
TSG101-PTAP inh: inactive; B2AR arrestin ag: inactive; GALK inhibitor: -1%; DRV1 agonist: 109*

What do the screens show for `Cc1ccc(CCNC(=O)c2ccc3[nH]c(C)c(C)c3c2)cc1`?
TSG101-PTAP inh: inactive; B2AR arrestin ag: inactive; GALK inhibitor: 0%; DRV1 agonist: 2

What do the screens show for `Cc1cc(C)cc(-n2nnc(-c3nsc(NC(=O)c4ccccc4Cl)n3)c2C)c1`?
TSG101-PTAP inh: inactive; B2AR arrestin ag: inactive; GALK inhibitor: 1%; DRV1 agonist: inconclusive

Results for COC(=O)c1ccc(NC(C)=O)cc1OC ?
DRV1 agonist: -11

How did COc1ccc(-n2cc(-c3ccccc3)c3c(SC(C)C(C)=O)ncnc32)cc1 (stereo not given) do in these assays?
TSG101-PTAP inh: inactive; B2AR arrestin ag: inactive; GALK inhibitor: 3%; DRV1 agonist: 99*

What do the screens show for `C[C@@H](O[C@H]1OCCN(Cc2n[nH]c(=O)[nH]2)[C@H]1c1ccc(F)cc1)c1cc(C(F)(F)F)cc(C(F)(F)F)c1`?
DRV1 agonist: 27

What do the screens show for `CCCCCn1c(=O)[nH]c2cc(C(=O)N3CCN(c4cccc(C)c4)C(C)C3)ccc2c1=O` (stereo not given)?
TSG101-PTAP inh: inactive; B2AR arrestin ag: inactive; GALK inhibitor: -5%; DRV1 agonist: 104*

What do the screens show for `CCCOc1ccc(CNC(=O)Cn2cc3c(n2)-c2c(oc(C(=O)N4CCOCC4)c2C)CC3)cc1`?
TSG101-PTAP inh: inactive; B2AR arrestin ag: inactive; GALK inhibitor: 4%; DRV1 agonist: -9

Results for COc1cc(OC)cc(C(=O)Nc2ccc3nc4c(c(Nc5ccc(OC)c(OC)c5)c3c2)CCCC4)c1 ?
TSG101-PTAP inh: inactive; B2AR arrestin ag: inactive; GALK inhibitor: -1%; DRV1 agonist: 85*

Results for CCOc1ccc(-c2ncnn2-c2sc3c(c2C#N)CCCCC3)cc1 ?
TSG101-PTAP inh: inactive; B2AR arrestin ag: inactive; GALK inhibitor: 0%; DRV1 agonist: 102*

How did C[C@@H](NCCCc1cccc(C(F)(F)F)c1)c1cccc2ccccc12 do in these assays?
DRV1 agonist: 15

What do the screens show for `C#C[C@]1(O)CC[C@H]2[C@@H]3CCc4cc(OC)ccc4[C@H]3CC[C@@]21C`?
DRV1 agonist: 69*

What do the screens show for `CCc1ccc(NC(=O)c2ccc(Cn3nc(N4CCN(c5ccccc5)CC4)ccc3=O)o2)cc1`?
TSG101-PTAP inh: inactive; B2AR arrestin ag: inactive; GALK inhibitor: 1%; DRV1 agonist: 0

Results for COc1ccc(C(=O)c2oc3ccccc3c2NC(=O)c2cc(=O)c3ccc(C)cc3o2)cc1Cl ?
TSG101-PTAP inh: inactive; B2AR arrestin ag: inactive; GALK inhibitor: 0%; DRV1 agonist: -8

What do the screens show for `Cc1ccc(CNc2nccn(-c3cc(C)cc(C)c3)c2=O)cc1`?
TSG101-PTAP inh: inactive; B2AR arrestin ag: inactive; GALK inhibitor: 1%; DRV1 agonist: 47

How did O=C(Nc1ccc(Br)cc1)C1CCCN(S(=O)(=O)c2ccc(Br)s2)C1 (stereo not given) do in these assays?
TSG101-PTAP inh: inactive; B2AR arrestin ag: inactive; GALK inhibitor: 1%; DRV1 agonist: 82*
